SMILES strings stand for the structures.

What all share (format): functional
Assay [1] addresses Solute carrier family 2, facilitated glucose transporter member 1 (Homo sapiens) (UniProt P11166). Briefly: ST_JUDE_LEISH: Cytotoxicity at 2uM final concentration against transgenic Leishmania Mexicana promastigotes LmGLUT1 that are glucose transport deficient and complemented with the human glucose transporter GLUT1. Activity is measured by DNA content using SYBR green in vitro.

For assay [2], the target named is Hexose transporter 1 (Plasmodium falciparum) (UniProt O97467). Nature of the assay: ST_JUDE_LEISH: Cytotoxicity at 2uM final concentration against transgenic Leishmania Mexicana promastigotes LmPfHT that are glucose transport deficient and complemented with the Plasmodium falciparum hexose transporter. Activity is measured by DNA content using SYBR green in vitro.

The target of assay [3] is Glucose transporter (Leishmania mexicana) (UniProt O61059). Briefly: ST_JUDE_LEISH: Cytotoxicity at 2uM final concentration against transgenic Leishmania Mexicana promastigotes LmGT2 that are glucose transport deficient and complemented with the L. Mexicana glucose transporter 2. Activity is measured by DNA content using SYBR green in vitro.

Sequence of Solute carrier family 2, facilitated glucose transporter member 1 (Homo sapiens) (P11166 whole entry): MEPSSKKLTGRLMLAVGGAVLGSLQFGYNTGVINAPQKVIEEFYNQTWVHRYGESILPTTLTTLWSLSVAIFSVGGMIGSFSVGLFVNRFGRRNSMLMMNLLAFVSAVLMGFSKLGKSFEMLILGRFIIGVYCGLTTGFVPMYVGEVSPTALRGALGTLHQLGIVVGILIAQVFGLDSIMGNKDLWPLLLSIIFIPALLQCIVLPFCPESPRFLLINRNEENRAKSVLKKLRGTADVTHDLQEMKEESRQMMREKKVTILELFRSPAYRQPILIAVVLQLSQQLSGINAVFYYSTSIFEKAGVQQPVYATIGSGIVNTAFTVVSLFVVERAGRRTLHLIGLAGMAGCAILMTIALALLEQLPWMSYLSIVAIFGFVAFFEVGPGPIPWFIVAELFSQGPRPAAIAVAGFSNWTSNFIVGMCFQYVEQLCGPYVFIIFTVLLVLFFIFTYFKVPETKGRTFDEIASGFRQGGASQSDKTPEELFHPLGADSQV

Consider `NS(=O)(=O)c1ccc(CNC(=O)c2cnc3c(O)cccc3c2Nc2cccc(NC(=O)c3ccc(Cl)c(Cl)c3)c2)cc1`, for which the inhibition in assay [1] is 5.22%; in assay [2], 5.59%; in assay [3] it was 5.34%.
On the same counts, the results for `CC(=O)Oc1c(C2CCN(CCCCNC(=O)c3ccc(NC(=O)c4ccc(Cl)cc4)cc3)CC2)ccc2ccccc12` are 3.43%, 3.63% and 4.42%.
For `CCCCCCCC/C=C\CCCCCCCC(=O)NCc1ccc(O)c(OC)c1`, in that order: 8.15%, 7.4% and 5.67%.
For `CCC(=O)Nc1ccc(C(O)CN2CCC3(C=Cc4ccccc4O3)CC2)cc1` (stereo not drawn), in that order: 3.61%, 2.65% and 1.63%.
Take `COc1cccc(C(=O)Nc2ccc(Nc3nc(C)cc(N4CCCCC4)n3)cc2)c1OC`: the inhibition is 1.99% in assay [1], 2.75% in assay [2] and 0.19% in assay [3].
For the molecule `CC(C)CC(NC(=O)c1cccc(OCCN2CCOCC2)c1)C(=O)NC(/C=N/NC(=O)c1ccccc1)CCc1ccccc1` (stereo not drawn), the values for the inhibition in assay [1], in assay [2] and in assay [3] were 7.09%, 8.91% and 5.71%, respectively.
On the same counts, the results for `O=C(NCCCc1ccccc1)c1csc(C2CCCN(C(=O)c3ccc(O)c(-c4cccc5ccccc45)c3)C2)n1` (stereo not drawn) are 0.14%, -0.18% and -0.59%.
For `O=C(Nc1ccc([N+](=O)[O-])cc1)Nc1cc(C(F)(F)F)ccc1F`, in that order: 0.91%, 1.47% and 3.15%.
On the same counts, the results for `CCOC(=O)c1ccc(NC(=O)Nc2cccc(-c3ccc(-c4nc5cc(C(F)(F)F)ccc5[nH]4)cc3)c2)cc1` are -0.08%, 1.53% and 0.3%.
`COc1ccc(NC(=O)/C=C/c2ccccc2Cl)cc1OCCN1CCC(N2CCCCC2)CC1`: the inhibition in assay [1] is 7.74%; in assay [2], 7.17%; in assay [3] it was 7.17%.
In the case of `O=C(Nc1ccc(OC2CCN(Cc3ccsc3)C2)c(Cl)c1)c1ccc(F)cc1` (stereo not drawn), the inhibition in assay [1] worked out at 0.29%; in assay [2] it was 0.51%; in assay [3], 0.32%.

The record behind these values is ChEMBL document CHEMBL3433997, “St. Jude Leishmania screening dataset” (2016).
